From PubChem BioAssay AID588332 (National Center for Advancing Translational Sciences (NCATS), 2011)
Calls of active or inactive are those of the source. Calls follow the shape of the dose curve; as a rule, active = well fitted curve in the direction sought with a large enough effect; inactive = no such curve, though single readings can be large or run the other way.

The compounds below were run against ATP-dependent 6-phosphofructokinase (Geobacillus stearothermophilus) (UniProt P00512) (assay: Confirmatory Assay to Find Inhibitors of T. brucei phosphofructokinase: Counter Screen against Bacillus PFK). Details: B. stearothermophilus PFK, ADP-Glo luminescence, 45 min; series mostly up to 57.5 µM.
Source text: Various species of the protozoan family Trypanosomatidae are responsible for a range of serious human diseases in tropical and subtropical areas of the world. […] Many of the disorders caused by trypanosomatids are fatal if left untreated, but most currently used drugs are inefficient and toxic. […] Oxidative metabolism involving the mitochondrial tricarboxylic acid cycle and oxidative phosphorylation are repressed in these parasites, and recent RNA interference (RNAi) experiments have shown that even partial depletion of certain individual glycolytic enzymes can lead to the death of cultured parasites. One such glycolytic enzyme, phosphofructokinase (PFK), catalyzes the formation of fructose-1,6-bisphosphate (F1,6BP) and ADP from fructose-6-phosphate (F6P) and ATP, and in many metabolic circumstances makes an important contribution to the control of flux through the glycolytic pathway. As a specific glycolytic target, PFK is particularly attractive as it catalyzes the first irreversible step in glycolysis, and structural and kinetic studies have shown very substantial and essential differences from corresponding host enzymes, allowing for the discovery of parasite-selective inhibitors. A luminescent biochemical assay was performed that used luciferase-based nucleotide detection (ADP-Glo, Promega) to examine the effect of identified actives against a bacterial isoform of PFK, namely Bacillus stearothermophilus, for target specificity. The assay is identical in concept to the T. brucei PFK qHTS assay, but instead uses the B. stearothermophilus isoform of PFK (Sigma, St. Louis, MO) and ATP/F6P at bacterial isoform-specific Km concentrations. NIH Chemical Genomics Center [NCGC] NIH Molecular Libraries Probe Centers Network [MLPCN] MLPCN Grant: MH092153-01 Assay Submitter (PI): Malcom Walkinshaw, University of Edinburgh
Substrate buffer was dispensed into white, solid 1536-well plates at 3 uL/well in 0.1M triethanolamine (TEA) buffer, pH 8.0, containing final concentrations of 5 mM MgCl2, 0.01% Tween20, 0.6 mM fructose-6-phosphate (F6P) and 0.1 mM ATP. Then, 23 nl of compounds or DMSO were delivered to each well using a pin tool. One uL of B. stearothermophilus PFK (0.1 M TEA, 0.01% Tween20, 0.1% bovine serum albumin (BSA) and 10 nM PFK, final concentrations) was then dispensed, and plates were incubated at room temperature for 45 min. The luminescent detection reagent, ADP-Glo (Promega), was then added in two steps: the first reagent, ADP-Glo (which converts remaining uncatalyzed ATP), was added at 2.5 uL/well and incubated for ten minutes at room temperature, and the second component, Kinase Detection reagent (which converts ADP to ATP as a substrate for luciferase-based luminescence), was added immediately after at 5uL/well, followed by one final ten minute room temperature incubation. The plates were measured on a ViewLux plate reader for luminescent signal using a clear filter with a one second exposure. The %Activity was determined from the corrected luminescence values. 1x (1.25nM) and 0x PFK enzyme controls (untreated) were included to normalize %Activity of identified inhibitors; 0x enzyme values corresponded to 100%Activity (full inhibition), while 1x PFK enzyme values were used to normalize 0% Activity (no inhibition).

Structure (SMILES)	outcome
Cc1cc(NS(=O)(=O)c2ccc(N(C)C(=O)Cc3ccc(Cl)c(Cl)c3)cc2)no1	inactive
Cc1cc(NC(=O)c2ccc(NC(=O)Cc3ccc(Cl)c(Cl)c3)cc2)no1	inactive
Cc1cc(N(C)S(=O)(=O)c2ccc(NC(=O)Cc3ccc(Cl)c(Cl)c3)cc2)no1	inactive
Cc1cc(NS(=O)(=O)c2ccc(NC(=O)Cc3ccc(Cl)c(Cl)c3)cc2)no1	inactive
Cc1cc(NS(=O)(=O)c2ccc(NC(=O)Cc3ccc(C)c(C)c3)cc2)no1	inactive
Cc1cc(NS(=O)(=O)c2ccc(NC(=O)Cc3ccc4ccccc4c3)cc2)no1	inactive
Cc1cc(NS(=O)(=O)c2ccc(NC(=O)CCc3ccc(Cl)c(Cl)c3)cc2)no1	inactive
CN(C)c1cccc(NS(=O)(=O)c2ccc(NC(=O)Cc3ccc(Cl)c(Cl)c3)cc2)c1	inactive
Cc1cc(NS(=O)(=O)c2ccc(NC(=O)Cc3ccc(Cl)c(Cl)c3)cc2)n(C)n1	inactive
COc1ccc(CC(=O)Nc2ccc(S(=O)(=O)Nc3cc(C)on3)cc2)cc1OC	inactive
Cc1cc(NS(=O)(=O)c2ccc(NC(=O)C(C)(C)c3ccc(Cl)c(Cl)c3)cc2)no1	inactive
O=C(Cc1ccc(Cl)c(Cl)c1)Nc1ccc(S(=O)(=O)Nc2ccon2)cc1	inactive
O=C(Cc1ccc(Cl)c(Cl)c1)Nc1ccc(S(=O)(=O)Nc2cccc(C(=O)O)c2)cc1	inactive
Cc1cc(NS(=O)(=O)c2cccc(NC(=O)Cc3ccc(Cl)c(Cl)c3)c2)no1	inactive
Cc1cc(NS(=O)(=O)c2ccc(NC(=O)Cc3cccc(Cl)c3)cc2)no1	inactive
Cc1cc(NS(=O)(=O)c2ccc(NC(=O)Cc3ccc(C)c(F)c3)cc2)no1	inactive
Cc1cc(NS(=O)(=O)c2ccc(NC(=O)Cc3ccc(Cl)c(F)c3)cc2)no1	inactive
O=C(Cc1ccc(Cl)c(Cl)c1)Nc1ccc(S(=O)(=O)Nc2cncnc2)cc1	inactive
Cc1cc(N[S+](=O)([O-])c2ccc(NC(=O)Cc3ccc(Cl)nc3)cc2)no1	inactive
Cc1cc(NS(=O)(=O)c2ccc(C(=O)NCc3ccc(Cl)c(Cl)c3)cc2)no1	inactive

Structure (SMILES)	outcome
Cc1cc(NS(=O)(=O)CCNC(=O)Cc2ccc(Cl)c(Cl)c2)no1	inactive
Cc1cc(NS(=O)(=O)c2ccc(NS(=O)(=O)Cc3ccc(Cl)c(Cl)c3)cc2)no1	inactive
Cc1cc(NS(=O)(=O)c2ccc(NC(=O)c3ccc(Cl)c(Cl)c3)cc2)no1	inactive
Cc1cc(NS(=O)(=O)Cc2ccc(NC(=O)Cc3ccc(Cl)c(Cl)c3)cc2)no1	inactive
COc1ccc(CC(=O)Nc2ccc(S(=O)(=O)Nc3cc(C)on3)cc2)cc1C	inactive
Cc1cc(NS(=O)(=O)c2ccc(NC(=O)Cc3ccc(Cl)cc3)cc2)no1	inactive
O=C(Cc1ccc(Cl)c(Cl)c1)Nc1ccc(S(=O)(=O)O)cc1	inactive
Cc1cc(NS(=O)(=O)c2ccc(NCCc3ccc(Cl)c(Cl)c3)cc2)no1	inactive
Cc1cc(NS(=O)(=O)c2ccc(NC(=O)Cc3ccccc3)cc2)no1	inactive
Cc1cc(N[S+](=O)([O-])c2ccc3cc(NC(=O)Cc4ccc(Cl)c(Cl)c4)ccc3c2)no1	inactive
O=C(Cc1ccc(Cl)c(Cl)c1)Nc1ccc(S(=O)(=O)Nc2ccccc2)cc1	inactive
Cc1cc(NS(=O)(=O)C2CCN(C(=O)Cc3ccc(Cl)c(Cl)c3)CC2)no1	inactive
Cc1cc(NS(=O)(=O)c2ccc(NC(=O)Cc3ccc(Cl)cc3Cl)cc2)no1	inactive
O=C(Cc1ccc(Cl)c(Cl)c1)Nc1ccc(S(=O)(=O)Nc2cccc(O)c2)cc1	inactive
Cc1cc(NS(=O)(=O)c2ccc(NC(=O)Cc3ccc(Cl)c(Cl)c3)cc2)on1	inactive
Cc1cc(NS(=O)(=O)c2ccc(NC(=O)Cc3ccc(Cl)c(C(F)(F)F)c3)cc2)no1	inactive
O=C(Cc1ccc(Cl)c(Cl)c1)Nc1ccc(S(=O)(=O)Nc2ccc(C(=O)O)cc2)cc1	inactive
O=C(Cc1ccc(Cl)c(Cl)c1)Nc1ccc(S(=O)(=O)Nc2ccn[nH]2)cc1	inactive
Cc1cc(NC(=O)c2csc(NC(=O)Cc3ccc(Cl)c(Cl)c3)n2)no1	inactive
CCOC(=O)c1cccc(NS(=O)(=O)c2ccc(NC(=O)Cc3ccc(Cl)c(Cl)c3)cc2)c1	inactive
